From PubChem BioAssay
An excerpt weighted towards active compounds, which were near 3.7% of everything screened.
BoNT-A LC inh2 – BoNT/A light chain protease inhibitors, primary screen, biochemical, flow cytometry, MLPCN library. AID 588499, 2011. Botulinum neurotoxin type A light chain protease (Clostridium botulinum A str. ATCC 3502). inhibition, % at 10 µM. multiplex microsphere protease substrate cleavage. hit rate 0.17% among 360,000; further: plate controls were buffer without enzyme for full effect and enzyme alone for no effect
Bead autofluor – counter-screen for toxin protease inhibitors: compound fluorescence. fluorescence intensity (no concentration beside the values). hit rate 3.1% among 360,000. compound autofluorescence counterscreen, microsphere flow cytometry; stronger effect = higher value. AID 624483; in the data active means fluorescence intensity above about 16000; inconclusive means no clear call, values can overlap the other calls
MazEF act – activators of E. coli MazEF toxin-antitoxin RNase, primary screen, biochemical, fluorescence, uHTS | AID 504720, 2011 | FAM/BHQ RNA-DNA oligo cleavage fluorescence, 5 h | hit rate 0.32% among 350,000 | activation, % at 20 µM | Endoribonuclease toxin MazF (Escherichia coli (strain K12)), P0AE70; in the data active means activation above about 50%
Target sequence (P0AE70 whole entry, looked up): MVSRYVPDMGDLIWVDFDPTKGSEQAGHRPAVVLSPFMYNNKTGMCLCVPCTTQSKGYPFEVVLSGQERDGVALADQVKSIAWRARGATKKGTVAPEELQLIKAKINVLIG
BoNT-F LC inh – BoNT/F light chain protease inhibitors, primary screen, biochemical, flow cytometry, MLPCN library. AID 588497, 2011. Botulinum neurotoxin type F light chain protease (Clostridium botulinum). inhibition, % at 10 µM. hit rate 0.22% among 360,000. Multiplex microsphere protease cleavage assay; in the data active means inhibition above about 35%, passing the limit was not always enough; inconclusive means no clear call, values can overlap the other calls; further: plate controls were buffer without enzyme for full effect and enzyme alone for no effect
Anthrax LF prot – Bacillus anthracis LF protease inhibitors, primary screen, biochemical, multiplex microsphere, MLPCN library | hit rate 0.12% among 360,000 | AID 588501, 2011 | multiplex microsphere protease cleavage assay | Lethal factor (Bacillus anthracis), P15917 | inhibition, % at 10 µM; further: plate controls were buffer without enzyme for full effect and enzyme alone for no effect
* marks the source's active call; other numbers are inactive results; ? = inconclusive; nt = no result given. Unless noted, no stated cut-off is given here; in the data, active means inhibition above about 30%; inconclusive means no clear call, values can overlap the other calls; inactive means below that.

SMILES | BoNT-A LC inh2 | Bead autofluor | MazEF act | BoNT-F LC inh | Anthrax LF prot
COCCNC(=O)C1(C)CCN(Cc2ccc(C(C)C)cc2)C1 (stereo unspecified) | 0 | 3477 | nt | -5 | -1
CCOc1ccc(/C(O)=C2/C(=O)C(=O)N(CCOCCO)C2c2ccc(F)cc2)cc1 (stereo unspecified) | 0 | 3044 | 0 | -10 | 0
CC(=O)Nc1cccc(NC(=O)Cc2cccs2)c1 | -1 | 2961 | 9 | -18 | -16
CCOC(=O)[C@]12CCCC=C1N(Cc1ccc(Cl)cc1Cl)C(=O)[C@H](CC(=O)NCC13CC4CC(CC(C4)C1)C3)C2 | -1 | 4219 | nt | 2 | -4
Cc1nc2oc3c(=O)[nH]cnc3c2c2c1COC(C)(C)C2 | 0 | 4825 | 2 | -7 | -6
O=C(Cn1cnc2ccccc21)NCCCN1CCOCC1 | -4 | 24254* | 1 | -7 | -3
CC(C)Oc1cccc(NC(=O)C2(C)CCN2C(=O)C(C)C)c1 (stereo unspecified) | 0 | 3348 | nt | -2 | -8
COc1ccc(OC)c(NC(=O)c2ccccc2SC)c1 | 0 | 16141* | 9 | -3 | 0
CCOC(=O)C1=C(O)c2ccccc2C(=O)/C1=C\c1ccc(C)cc1 | 1 | 3339 | 151* | -18 | -2
Cn1c(=O)cc(OCCCC(=O)Nc2cccc(Cl)c2)c2ccccc21 | 0 | 3113 | nt | 1 | -3
Cc1ccc(OCC(=O)Nc2ccc(Cl)cc2)c(-n2nc3ccccc3n2)c1 | 2 | 5370 | 69* | -8 | -2
COc1ccccc1N1CCN(C(=O)CSc2ncccc2-c2nc3ccccc3[nH]2)CC1 | 4 | 21668* | -8 | -1 | 5
O=C(NCCc1ccccc1)c1ccc(-n2cnnn2)cc1 | ? | 16633* | 4 | -5 | -2
Cc1cc(C)c(C(N)=O)c(NC(=O)Nc2ccccc2)n1 | 0 | 22860* | -2 | 1 | -4
COc1ccc(N(C(=O)c2cccc([N+](=O)[O-])c2)S(=O)(=O)c2ccc3c(c2)n(C)c(=O)n3C)cc1 | ? | 16542* | -14 | 0 | -5
O=C(CCn1nnc2ccccc21)Nc1nnc(COc2ccc(F)cc2)s1 | ? | 21872* | 3 | -1 | -3
CCOC(=O)Oc1ccc2c(=O)c(Oc3cc(C)cc(C)c3)coc2c1 | ? | 22166* | 1 | 2 | -1
S=C1SCCCN1Cc1ccc(Cl)cc1 | 0 | 4054 | 0 | -6 | -3
Cn1c(/C(C#N)=C(\O)c2cc(Cl)sc2Cl)nc2ccccc21 | nt | nt | -1 | nt | nt
CCOc1ccc(NC(=O)CN2C(=O)NC(C)(c3ccc4c(c3)OCCCO4)C2=O)cc1OCC (stereo unspecified) | 2 | 1967 | 4 | -67 | -38
Cn1c(=O)c2cc(NC(=O)NCCc3cccs3)ccc2n1Cc1ccccc1 | 0 | 3021 | nt | 0 | -10
CCc1cc(C(=O)COc2ccccc2F)c(O)cc1O | ? | 18558* | -7 | 2 | -6
COCCN(CCOC)Cc1cc(=O)oc2cc(C)c(C)cc12 | 0 | 5659 | nt | 5 | -12
CCN(CCCNC(=O)c1c(C)cc(=O)oc1C)c1cccc(C)c1 | 1 | 22991* | -2 | 2 | -7
CC1Cc2ccccc2N1C(=O)CSc1nnc2c(n1)[nH]c1ccccc12 (stereo unspecified) | 0 | 2464 | 2 | -7 | 0
SMILES | BoNT-A LC inh2 | Bead autofluor | MazEF act | BoNT-F LC inh | Anthrax LF prot
O=C(CSc1nnc(-c2ccccn2)n1-c1ccc(Cl)cc1)Nc1ccc2c(c1)OCO2 | 2 | 22588* | -5 | 2 | 0
COc1cccc(-c2nc3nc(C)cc(C)n3c2NC2CCCC2)c1 | 0 | 5977 | nt | 6 | 2
Cc1ccc2cccc(OCc3ccc(F)cc3)c2n1 | 1 | 3466 | 1 | 5 | -6
CN1CCC(OC(=O)c2ccc(Br)cc2)CC1 | 3 | 21548* | -2 | 5 | -1
Cc1ccc(C(=O)Nc2nc3ccccc3s2)s1 | -1 | 22825* | 17 | -1 | -1
C[C@@H]1CN([C@@H](C)CO)C(=O)CCCn2nncc2CO[C@@H]1CN(C)C(=O)Nc1cccc(Oc2ccccn2)c1 | -1 | 2887 | 9 | -5 | -5
Cc1cc(OCC(=O)NCc2ccc(S(N)(=O)=O)cc2)c2c3c(c(=O)oc2c1)CCC3 | 0 | 4018 | 72* | 4 | -2
Nc1ncnc2c1ncn2[C@@H]1O[C@H](CNS(=O)(=O)c2cc3ccccc3s2)[C@@H](O)[C@H]1O | 0 | 3973 | 6 | -2 | 3
COc1ccc(N2C(c3ccsc3)=Cc3cc4c(cc3C2c2c[nH]c3ccccc23)OCO4)cc1 (stereo unspecified) | 2 | 5573 | nt | -9 | -2
CCN(CC)CCCN1C(=O)C(O)=C(C(=O)c2sc(C)nc2C)C1c1ccco1 (stereo unspecified) | 10 | 19534* | 7 | 13 | -3
COc1ccc(/C=C/C(=O)c2ccc[nH]2)cc1OC | 0 | 16560* | 2 | 0 | -1
CCCCN1CCC(=O)C(C(=O)OCC)=C1C(=O)OCC | 0 | 3582 | 0 | -4 | -3
Fc1ccccc1N1CCN(Cc2ccc3c(c2)OCO3)CC1 | 4 | 21279* | 5 | 3 | 0
CCOC(=O)C1CC(=NO)c2ccc(OC)c(OC)c2C1 (stereo unspecified) | 0 | 3557 | 4 | -9 | -2
COc1ccccc1-c1noc2c1C(=O)N(Cc1cn(C3CCCC3)nn1)CC2 | 0 | 5950 | nt | -1 | 0
O=C(NCc1ccc(Cl)cc1Cl)c1ccccn1 | -3 | 24310* | 1 | -3 | 0
CS(=O)(=O)N(CC(=O)O)c1ccc(Oc2ccccc2)cc1 | 0 | 20680* | 7 | 0 | -4
Cc1ccc2c(c1)N(Cc1ccncc1)C(=O)C(C)O2 (stereo unspecified) | 2 | 22957* | 10 | 2 | -3
COCCCN1C(=O)C(CC(=O)NCCCN(C)C)CC(C(=O)N2CCCCCC2)=C1C (stereo unspecified) | 0 | 4586 | nt | -7 | 0
CC(=O)Nc1cccc(-c2nnc(SCC(=O)N3CCCCC3)n2C)c1 | -2 | 24749* | -2 | -3 | 0
COc1cccc(COC(=O)CSCC(=O)Nc2ccc(C)cc2)c1OC | -1 | 3009 | -28 | -6 | 5
